Experimental data from PubChem BioAssay (NCATS).
Inconclusive results are not listed. Active and inactive are the calls of the source. Unless noted, the call rests on the fitted dose curve; in most records, active means well fitted curve in either direction with a large enough effect (not every such curve was filed as active); inconclusive means small, poorly fitted or top-dose-only effect, or another doubt; inactive means flat fitted curve, though single readings scatter.

What was measured:
[1] = AP1 Signaling Pathway (AID 357);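 further: ME-180 reporter cells stimulated with EGF at its EC50 level; on the % scale 0 is the no-effect control and ±100 the full control effect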
Method in brief: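 Beta-lactamase reporter under AP-1 response element, ME-180 background. Stimulus: EC50 EGF. Compound exposure 5 h, 37 °C. Detection: CCF4, 2.5 h RT, 460/530 nm. Values: AC50 from titration.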

[2] = molecular target: Cytochrome P450 1A2 (Homo sapiens) (UniProt P05177); test: p450-cyp1a2 (AID 410; calls by dose curve; further: potency means the concentration at half of the fitted maximal effect;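 on activity change, negative = inhibition: -100% = full effect of reference inhibitor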)
Method in brief: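 Inhibition was calculated relative to 57 uM furafylline (full inhibition). The reaction used human CYP1A2 at 20nM with Luciferin-ME at its Km, 100uM, driven by an NADPH-regenerating system for 60 min at room temperature.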

[3] = NFAT Signaling Pathway (AID 444); conditions: Jurkat NFAT-bla M1, carbachol, beta-lactamase ratio, 5 h; at 17.2 µM (top of the series) unless noted;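 further: carbachol stimulus at about its EC50 of 1 µM final; on the % scale 0 is the no-effect control and ±100 the full control effect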
Method in brief: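 Jurkat cells with NFAT-driven β-lactamase reporter and co-expressed M1 receptor, stimulated with carbachol (final 1 uM, ~EC50), compound titration, 5 h at 37 °C. CCF4 loaded 1 h at RT; 460/530 nm ratio gave %activity and AC50.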

[4] = Stat Signaling Pathway (AID 446);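 further: ME-180 cervical cancer cells given 40 pM IL-6 alongside compound; SIE-controlled beta-lactamase reporter measured as 460/530 nm FRET emission ratio; on the % scale 0 is the no-effect control and ±100 the full control effect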
Method in brief: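 ME-180 cells carrying a SIE-driven beta-lactamase reporter are stimulated with 40 pM IL-6 for 5 h at 37C in the presence of compound. The 460/530 nm FRET substrate ratio is read after 2.5 h at RT. Data are normalised to 300 pM IL-6 and to 125 nM JAK inhibitor controls.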

[5] = molecular target: Glucocorticoid receptor (Homo sapiens) (UniProt P04150); test: GR-GFP Redistribution (AID 450;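 active means compounds whose dose series gives a full or clear partial fitted curve of increased nuclear translocation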; further: potency means the concentration at half of the fitted maximal effect); conditions: U2OS GR-GFP nuclear translocation, laser cytometry, 2 h
[6] = molecular target: Glucocorticoid receptor (Homo sapiens) (UniProt P04150); test: GR-EFC Redistribution (AID 451; calls by dose curve; further: potency means the concentration at half of the fitted maximal effect); conditions: CHO-K1 GR-EFC translocation, beta-gal luminescence, 2 h
Method in brief: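 CHO-K1 cells expressing nuclear EA and GR-ED fragments of b-gal; compounds titrated up to 46 uM final, 2 h at 37 C. GR nuclear translocation read as complemented b-gal luminescence after 1 h RT detection.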

[7] = molecular target: Mitogen-activated protein kinase 10 (Mus musculus) (UniProt Q61831); test: JNK3 AlphaScreen Assay (AID 530);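 further: kinase came from lysate of stimulated human HepG2 cells; signal reports phosphorylation of biotinylated GST-cJun 1-79 at Ser73 with 10 µM ATP; on the % scale 0 is the no-effect control and ±100 the full control effect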
Method in brief: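 qHTS format: compounds tested as titrations against IL-1beta/TNF-alpha-activated HepG2 lysate JNK3 with biotin-GST-cJun substrate and 10 uM ATP at room temperature. Loss of anti-phospho-cJun AlphaScreen signal indicates inhibition.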

[8] = molecular target: 3',5'-cyclic-AMP phosphodiesterase 4B (Homo sapiens) (UniProt Q07343); test: qHTS Assay for Inhibitors of PDE-IV (AID 607; active means well fitted activation curve with a large enough effect in the main read-out, with a control signal flat, not every such curve was filed as active; further: % of control where 0% means no effect)
Method in brief: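 HEK293 ACTOne cells with CNG channel (1000/well), endogenous PDE4; membrane potential dye, compounds up to 22.9 uM final. Fluorescence Ex 535/Em 590; RO 20-1724 (100 uM final) as reference.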

[9] = qHTS Assay for Lipid Storage Modulators (AID 1519; calls by dose curve); conditions: Drosophila S3 cells, BODIPY lipid droplet/cell ratio, laser cytometry, cells loaded with oleic acid
Method in brief: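 Cells seeded at 5,000 per well were treated with compounds over a concentration series and loaded with oleic acid (400 uM, as added). Lipid droplet fluorescence (488 nm excitation, 500-530 nm channel) was read by laser-scanning cytometry and normalized to 20 uM Triacsin C.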

[10] = molecular target: Ubiquitin carboxyl-terminal hydrolase 1 (Homo sapiens) (UniProt O94782); test: Inhibitors of USP1/UAF1: Pilot qHTS (AID 504865; active means well fitted curve in the direction sought with a large enough effect; an effect the other way counts as inactive or inconclusive;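 further: rhodamine fluorescence freed from ubiquitin-rhodamine substrate followed over time; top concentration of the series differs between compounds; on the % scale 0 is the no-effect control and ±100 the full control effect; nearly all actives have a fitted effect of over 35% in size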)
Method in brief: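 USP1/UAF1 complex (1nM) preincubated with compound 15 min at room temperature, then Ub-Rho substrate (150nM final) added. Fluorescence read kinetically at 480/540 nm, 6 reads every 60 seconds. Buffer: 50mM HEPES pH 7.8, 0.5mM EDTA, 0.1 mg/ml BSA, 1mM TCEP, 0.01% Tween-20.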

[11] = molecular target: ATP-dependent 6-phosphofructokinase (Trypanosoma brucei brucei) (UniProt O15648); test: qHTS Assay to Find Inhibitors of T. brucei phosphofructokinase: hit validation (AID 492961; active means well fitted curve in the direction sought with a large enough effect; an effect the other way counts as inactive or inconclusive; further: on the % scale 0 is the no-effect control and ±100 the full control effect)
Method in brief: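 Luminescence from ADP-Glo reports ADP generated as T. brucei PFK (1.25 nM) phosphorylates 0.5 mM fructose-6-phosphate using 0.1 mM ATP. Reactions ran 45 min at room temperature, pH 8.0.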

[12] = molecular target: Luciferin 4-monooxygenase (Photinus pyralis) (UniProt P08659); test: Biochemical firefly luciferase enzyme assay for NPC (AID 624030; active means well fitted curve in the direction sought with a large enough effect; an effect the other way counts as inactive or inconclusive;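 further: purified P. pyralis luciferase at 10 nM with luciferin and ATP substrate; 0% = DMSO and -100% = full luciferase inhibition by PTC124 control; nearly all actives have a fitted effect of over 70% in size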)
Method in brief: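 Purified P. pyralis luciferase at 10 nM in 50 mM Tris Acetate (final), luminescence read within 5 minutes of enzyme addition to compounds. Activity normalised to PTC124 versus DMSO; concentration-response curves classed by r2, magnitude and activity.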

[13] = S16 Schwann cell PMP22 intronic element firefly luciferase assay (AID 624032; active means well fitted curve in the direction sought with a large enough effect; an effect the other way counts as inactive or inconclusive;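 further: plate controls were DMSO for no effect and PTC124 positive control mean for full effect; nearly all actives have a fitted effect of over 30% in size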)
Method in brief: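 Rat S16 Schwann cells stably carrying firefly luciferase driven by a PMP22 intronic element, in 10% FBS, treated 24 h at 37 C. ONE-Glo luminescence normalized to PTC124 control and DMSO (0%); curves classed by r2, magnitude and activity.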

[14] = qHTS profiling for inhibitors of Plasmodium falciparum proliferation (AID 504749; active means well fitted curve in the direction sought with a large enough effect; an effect the other way counts as inactive or inconclusive;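 further: 0% = DMSO vehicle and full inhibition = artemisinin control; nearly all actives have a fitted effect of over 60% in size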); conditions: P. falciparum in erythrocytes, SYBR Green DNA, 72 h, at 12.8 µM (top of the series)
Method in brief: (§1)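 Readout was DNA-dye fluorescence from lysed cultures, ex 485/em 535 nm. Parasitized red cells had grown 72 h with compound; data scaled between 0.29 uM artemisinin and DMSO wells and corrected using vehicle-only plates.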

[15] = test system: CP191; test: as above; conditions: P. falciparum in erythrocytes, SYBR Green DNA, 72 h; series mostly up to 12.8 µM
Method in brief: as §1

[16] = test system: CP217; test: as above; conditions: P. falciparum in erythrocytes, SYBR Green DNA, 72 h; series mostly up to 12.8 µM
Method in brief: as §1

[17] = test system: CP250; test: as above; conditions: P. falciparum in erythrocytes, SYBR Green DNA, 72 h; series mostly up to 12.8 µM
Method in brief: as §1

[18] = test system: CP256; test: as above; conditions: P. falciparum in erythrocytes, SYBR Green DNA, 72 h; series mostly up to 12.8 µM
Method in brief: as §1

[19] = test system: FAB9; test: as above; conditions: P. falciparum in erythrocytes, SYBR Green DNA, 72 h; series mostly up to 12.8 µM
Method in brief: as §1

[20] = test system: JCK; test: as above; conditions: P. falciparum in erythrocytes, SYBR Green DNA, 72 h; series mostly up to 12.8 µM
Method in brief: as §1

[21] = measured here: cell count channel max response
[22] = measured here: lipid channel max response

Sequence of Cytochrome P450 1A2 (Homo sapiens) (P05177 whole entry, looked up): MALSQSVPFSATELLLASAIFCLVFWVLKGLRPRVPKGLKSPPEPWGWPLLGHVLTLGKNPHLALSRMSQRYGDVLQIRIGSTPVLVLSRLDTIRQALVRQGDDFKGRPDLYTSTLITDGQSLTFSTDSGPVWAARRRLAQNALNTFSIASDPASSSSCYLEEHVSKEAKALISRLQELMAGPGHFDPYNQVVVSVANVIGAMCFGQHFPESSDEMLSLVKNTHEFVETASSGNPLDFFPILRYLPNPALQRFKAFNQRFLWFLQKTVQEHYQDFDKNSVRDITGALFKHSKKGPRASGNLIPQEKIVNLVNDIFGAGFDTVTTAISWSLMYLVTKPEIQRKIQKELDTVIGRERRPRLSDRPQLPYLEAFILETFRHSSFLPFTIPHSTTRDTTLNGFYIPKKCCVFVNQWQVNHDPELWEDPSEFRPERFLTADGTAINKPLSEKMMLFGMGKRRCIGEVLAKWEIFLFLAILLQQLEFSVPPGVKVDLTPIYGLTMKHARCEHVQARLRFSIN
Sequence of Glucocorticoid receptor (Homo sapiens) (P04150 whole entry, looked up, the tested form may be a part): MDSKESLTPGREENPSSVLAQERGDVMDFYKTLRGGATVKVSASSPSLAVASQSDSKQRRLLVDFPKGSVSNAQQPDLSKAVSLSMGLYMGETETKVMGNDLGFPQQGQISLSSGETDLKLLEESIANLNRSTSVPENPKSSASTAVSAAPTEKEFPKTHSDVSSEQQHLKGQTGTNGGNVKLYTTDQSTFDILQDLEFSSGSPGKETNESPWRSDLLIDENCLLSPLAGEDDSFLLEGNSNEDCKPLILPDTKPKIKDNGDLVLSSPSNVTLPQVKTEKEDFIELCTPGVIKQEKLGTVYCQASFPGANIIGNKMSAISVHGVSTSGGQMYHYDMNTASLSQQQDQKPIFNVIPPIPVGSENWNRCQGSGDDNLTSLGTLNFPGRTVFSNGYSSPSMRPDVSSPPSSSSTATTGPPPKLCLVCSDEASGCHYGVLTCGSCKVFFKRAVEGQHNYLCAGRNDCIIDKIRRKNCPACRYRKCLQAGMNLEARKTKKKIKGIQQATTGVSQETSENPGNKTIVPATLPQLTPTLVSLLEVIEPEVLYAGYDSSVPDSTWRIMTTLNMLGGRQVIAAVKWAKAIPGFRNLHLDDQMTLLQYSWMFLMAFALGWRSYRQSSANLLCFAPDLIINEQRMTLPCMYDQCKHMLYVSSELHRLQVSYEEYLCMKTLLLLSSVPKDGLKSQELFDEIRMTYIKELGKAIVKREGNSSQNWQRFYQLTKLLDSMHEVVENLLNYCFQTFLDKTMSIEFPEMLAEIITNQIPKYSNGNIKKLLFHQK
Sequence of Ubiquitin carboxyl-terminal hydrolase 1 (Homo sapiens) (O94782 whole entry, looked up): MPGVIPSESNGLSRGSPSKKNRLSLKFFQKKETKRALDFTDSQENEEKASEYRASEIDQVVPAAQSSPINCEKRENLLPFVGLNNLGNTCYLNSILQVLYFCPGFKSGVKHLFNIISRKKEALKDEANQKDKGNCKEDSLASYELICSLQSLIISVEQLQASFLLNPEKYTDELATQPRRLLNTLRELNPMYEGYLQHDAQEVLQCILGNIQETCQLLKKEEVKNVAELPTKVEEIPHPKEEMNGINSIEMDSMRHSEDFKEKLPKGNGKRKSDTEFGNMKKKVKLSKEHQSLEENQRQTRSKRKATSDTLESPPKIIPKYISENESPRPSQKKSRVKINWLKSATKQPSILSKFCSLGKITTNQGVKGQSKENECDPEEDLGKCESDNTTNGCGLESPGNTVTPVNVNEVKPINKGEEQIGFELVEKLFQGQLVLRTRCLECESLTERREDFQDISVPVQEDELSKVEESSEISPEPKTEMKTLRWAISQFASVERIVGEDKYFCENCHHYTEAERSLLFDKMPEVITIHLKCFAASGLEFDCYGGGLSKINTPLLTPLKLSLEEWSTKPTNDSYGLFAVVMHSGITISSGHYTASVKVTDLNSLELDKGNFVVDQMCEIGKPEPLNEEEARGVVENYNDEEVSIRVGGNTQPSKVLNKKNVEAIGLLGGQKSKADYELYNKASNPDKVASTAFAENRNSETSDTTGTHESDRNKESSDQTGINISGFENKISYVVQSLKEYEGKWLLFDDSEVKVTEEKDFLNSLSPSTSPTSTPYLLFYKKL
Sequence of 3',5'-cyclic-AMP phosphodiesterase 4B (Homo sapiens) (Q07343 whole entry, looked up): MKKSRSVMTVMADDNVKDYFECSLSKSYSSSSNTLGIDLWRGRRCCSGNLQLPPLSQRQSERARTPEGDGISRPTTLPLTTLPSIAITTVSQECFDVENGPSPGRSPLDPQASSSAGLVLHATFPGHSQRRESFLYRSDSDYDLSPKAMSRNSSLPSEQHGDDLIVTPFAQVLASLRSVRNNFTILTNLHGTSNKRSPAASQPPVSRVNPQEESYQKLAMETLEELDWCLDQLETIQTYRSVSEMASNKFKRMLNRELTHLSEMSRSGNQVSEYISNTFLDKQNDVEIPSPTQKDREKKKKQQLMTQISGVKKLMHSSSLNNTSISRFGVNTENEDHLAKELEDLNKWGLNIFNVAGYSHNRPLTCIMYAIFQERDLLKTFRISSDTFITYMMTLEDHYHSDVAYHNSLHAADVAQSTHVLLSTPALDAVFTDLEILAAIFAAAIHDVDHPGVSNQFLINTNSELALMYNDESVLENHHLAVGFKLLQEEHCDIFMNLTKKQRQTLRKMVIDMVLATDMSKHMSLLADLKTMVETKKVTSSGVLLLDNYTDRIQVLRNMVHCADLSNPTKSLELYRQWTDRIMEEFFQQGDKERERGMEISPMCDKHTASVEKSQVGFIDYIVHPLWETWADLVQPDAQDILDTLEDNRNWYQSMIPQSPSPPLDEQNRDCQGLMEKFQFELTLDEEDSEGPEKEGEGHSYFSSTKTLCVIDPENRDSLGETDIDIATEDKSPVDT
Sequence of Luciferin 4-monooxygenase (Photinus pyralis) (P08659 whole entry, looked up): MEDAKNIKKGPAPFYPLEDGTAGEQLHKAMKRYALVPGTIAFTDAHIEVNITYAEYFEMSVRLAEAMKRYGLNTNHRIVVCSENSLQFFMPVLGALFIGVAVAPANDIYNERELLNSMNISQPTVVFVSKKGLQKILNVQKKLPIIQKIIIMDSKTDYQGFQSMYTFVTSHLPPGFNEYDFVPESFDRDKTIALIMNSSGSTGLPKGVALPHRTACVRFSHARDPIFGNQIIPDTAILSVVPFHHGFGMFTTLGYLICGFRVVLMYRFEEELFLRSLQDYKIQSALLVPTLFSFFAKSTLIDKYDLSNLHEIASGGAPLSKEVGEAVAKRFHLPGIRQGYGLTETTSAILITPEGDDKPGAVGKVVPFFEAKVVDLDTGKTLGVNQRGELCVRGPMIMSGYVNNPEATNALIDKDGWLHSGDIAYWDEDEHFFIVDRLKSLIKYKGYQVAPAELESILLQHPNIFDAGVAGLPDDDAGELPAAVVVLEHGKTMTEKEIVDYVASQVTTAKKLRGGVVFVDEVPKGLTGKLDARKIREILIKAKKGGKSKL
Sequence of ATP-dependent 6-phosphofructokinase (Trypanosoma brucei brucei) (O15648 whole entry, looked up): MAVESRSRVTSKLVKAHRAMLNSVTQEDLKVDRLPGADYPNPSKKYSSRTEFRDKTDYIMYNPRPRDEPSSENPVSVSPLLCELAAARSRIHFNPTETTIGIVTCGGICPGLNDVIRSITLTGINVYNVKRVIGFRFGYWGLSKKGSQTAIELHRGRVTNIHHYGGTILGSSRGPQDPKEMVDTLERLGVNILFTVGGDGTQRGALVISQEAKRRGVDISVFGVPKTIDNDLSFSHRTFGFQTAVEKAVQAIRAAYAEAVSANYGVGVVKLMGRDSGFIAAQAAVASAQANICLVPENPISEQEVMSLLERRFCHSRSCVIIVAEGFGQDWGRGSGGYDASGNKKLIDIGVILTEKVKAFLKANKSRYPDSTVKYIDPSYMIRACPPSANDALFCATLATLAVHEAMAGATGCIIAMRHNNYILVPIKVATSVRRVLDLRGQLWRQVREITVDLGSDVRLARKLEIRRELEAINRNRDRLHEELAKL

OC[C@@H](O)CN1CCN(c2ccccc2)CC1
-9.92%: max response [9, 21]
-7.93%: max response [9, 22]
inactive: outcome [1] | Potency [2] | activity change, negative = inhibition [3] 3.85% | outcome [4] | Potency [5] > 20.6 µM | Potency [6] > 20.6 µM | Potency [7] | outcome [8] | activity change, negative = inhibition ([9]; at 25.7 µM (top of the series)) 0.251% | Potency [10]

C[C@H](CCC(=O)NCC(=O)O)[C@H]1CC[C@H]2[C@H]3[C@@H](C[C@@H](O)[C@]12C)[C@]1(C)CC[C@H](O)C[C@@H]1C[C@@H]3O
-0.773%: max response [9, 22]
inactive: outcome [1] | Potency [2] | activity change, negative = inhibition [3] 15.3% | outcome [4] | Potency [6] > 20.6 µM | Potency [7] | activity change, negative = inhibition ([9]; at 25.7 µM (top of the series)) 0.864% | Potency [10]
-1.04%: max response [9, 21]

CC(=O)N[C@@H](CC(=O)O)C(=O)O
-4.28%: max response [9, 22]
inactive: outcome [1] | Potency [2] | activity change, negative = inhibition [3] -10.7% | outcome [4] | Potency [5] > 20.6 µM | Potency [6] > 20.6 µM | outcome [8] | activity change, negative = inhibition ([9]; at 25.7 µM (top of the series)) -1.04% | Potency [10]
-3.12%: max response [9, 21]

C[C@H]1[C@@H](O)[C@@H](C)\C=C/C=C\C=C/C=C\C=C/C=C\C=C/[C@@H](O[C@H]2O[C@@H](C)[C@@H](O)[C@@H](N)[C@@H]2O)C[C@@H]2O[C@](O)(C[C@@H](O)C[C@@H](O)[C@@H](O)CC[C@@H](O)C[C@@H](O)CC(=O)O[C@H]1C)C[C@@H](O)[C@H]2C(=O)O (stereo in doubt)
0.724%: max response [9, 21]
3.85%: max response [9, 22]
inactive: outcome [1] | Potency [2] | activity change, negative = inhibition [3] -11.5% | outcome [4] | Potency [5] > 20.6 µM | Potency [6] > 20.6 µM | Potency [7] | outcome [8] | activity change, negative = inhibition ([9]; at 25.7 µM (top of the series)) 3.52% | Potency [10]

COc1ccc([C@@H]2CC(=O)c3c(O)cc(O[C@H]4O[C@@H](CO[C@H]5O[C@@H](C)[C@@H](O)[C@@H](O)[C@@H]5O)[C@@H](O)[C@@H](O)[C@@H]4O)cc3O2)cc1O
-12%: max response [9, 21]
inactive: outcome [1] | Potency [2] | activity change, negative = inhibition [3] 6.75% | outcome [4] | Potency [6] > 20.6 µM | Potency [7] | outcome [8] | activity change, negative = inhibition ([9]; at 25.7 µM (top of the series)) -0.902% | outcome [11] | Potency [10] | Potency [12] | Potency [13] | activity, negative = inhibition ([14]; parasite line A) 5.87% | activity, negative = inhibition ([14]; parasite line B) -4.16% | Potency [15] | Potency [16] | Potency [17] | Potency [18] | Potency [19] | Potency [20]
-8.76%: max response [9, 22]

CN(C)c1ccc(-c2nccc(NCc3ccccc3)n2)cc1
inactive: outcome [1] | activity change, negative = inhibition [3] -14.3% [at 7.69 µM] | outcome [4] | Potency [5] > 46 µM | Potency [6] > 46 µM | Potency [7] | activity change, negative = inhibition ([9]; at 57.5 µM (top of the series)) 2.02% | Potency [10]
active: Potency [2] 1.26 µM
-1.11%: max response [9, 22]
-4.09%: max response [9, 21]

NC(=O)N/N=C\c1ccc([N+](=O)[O-])o1
active: Potency [2] 12.6 µM
-2.81%: max response [9, 21]
inactive: outcome [1] | activity change, negative = inhibition [3] -5.34% | outcome [4] | Potency [5] > 20.6 µM | Potency [6] > 20.6 µM | Potency [7] | outcome [8] | activity change, negative = inhibition ([9]; at 25.7 µM (top of the series)) 0.117% | Potency [10]
-1.91%: max response [9, 22]
